In general, AC50 refers to the concentration giving half of the maximal activity seen.

SMILES strings stand for the structures. Active and inactive are the calls of the source. The calls were made as follows: active = hit-call score of the fitted dose curve at least 0.9, where 1 is the maximum; inactive = score below 0.9.

Read-out in the experiment: Bcl-2 (BAD) gene, BAD (gene 572)
Briefly: LTEA_HepaRG_BAD: Life Technologies and Expression Analysis (LTEA) Assay for Bcl-2 (BAD) gene using HepaRG (AID 2283469). Particulars: mRNA level, 48 h; actives raise or lower the signal. The procedure:
LTEA_HepaRG is a cell based, multiplexed-readout assay that uses HepaRG, a human liver cell line, with measurements taken at 48 hours after chemical dosing on a 96-well plate.LTEA_HepaRG_BAD is one of 102 assay component(s) measured in the LTEA HepaRG cell culture assay. It is a marker of Cell proliferation, survival, death.Data from the assay component LTEA_HepaRG_BAD was analyzed into 1 endpoint. This assay endpoint, LTEA_HepaRG_BAD, was analyzed with bidirectional fitting relative to DMSO as the negative control and baseline of activity. Using a type of inducible reporter, measures of mRNA induction for gain or loss-of-signal activity can be used to understand regulation of transcription factor activity. To generalize the intended target to other relatable targets, this assay endpoint is annotated to the cell cycle intended target family, where the subfamily is Cell proliferation, survival, death.
A total of 1060 chemcials from the ToxCast library were tested in eight-point concentration-response experiments. Cell culture and cytotoxicity assays were conducted at Thermo Fisher Scientific's Custom Services facility (Madison, WI). A single lot of human HepaRG cells (Thermo Fisher Scientific, Frederick, MD) was used for the cell culture experiments. 96-well format collagen type I coated plates of human HepaRG cells were prepared using established methods. Briefly, cryopreserved HepaRG cells were thawed, plated at a density of approximately 100,000 cells/well in HepaRG Thaw, Plate, and General Purpose media (HPRG770, Thermo Fisher Scientific), and incubated for 48 hours. 0.5% DMSO was selected as vehicle control to balance the requisite need of DMSO in HepaRG cultures to maintain differentiation (for example, baseline metabolism, proportions of hepatocytes vs. cholangiocytes), while enabling further hepatic receptor pathway activation (for example, PXR and CAR) in response to chemical exposure. 48 hours after plating, the culture medium was replaced with HepaRG Serum-Free Incudtion Media. Cells were exposed to each test chemical in duplicate and maintained in CO2 incubators for another 48 hours. Chemical plates were thawed to room temperature and 200x concentrations of treatment groups were prepared. 8-point conentration-reponse curves were made with the highest exposure at 100 uM, followed by half-log dilutions, all in 0.5% DMSO. Each test plate contained variouse controls, induction positive controls (1mM phenobarbital), cytotoxicity positive controls ([…] aflatoxin B1), vehicle controls (0.5% DMSO), and total lysis controls (0.5% DMSO). Cell morphology images were taken using an Essen IncuCyte FLR automated microscope, with six 96-well plates imaged in about 24 minutes. Images were captured and exported and JPEG files. Spent culture media was transfered to black-well plates for the LDH assay, and remaining media was sorted at -80 C for later use. Cells were treated with RLT buffer and frozen until shipped for gene expression analysis. Total RNA was isolated from the cell suspension in 75 uL of Buffer RLT (Qiagen, Germantown, MD 20874) by Quintiles/Expression Analysis (Durham, NC) using a custom isolation procedure. Total RNA from each plate well was transferred to a preamplification plate. Fluidigm's 96.96 Dynamic ArrayTM (Fluidigm, Amsterdam, the Netherlands) technology was used for gene expression analyses by quantitative reverse transcription polymerase chain reaction (qRT-PCR, performed by Quintiles/Expression Analysis, Durham, NC)89. Standard TaqManTM Assays (Applied Biosystems/ThermoFisher Scientific, Foster City, CA) were used to assess the expression of 93 genes selected based on their selectivity and sensitivity to important hepatic receptors known to be modulated by environmental chemicals; importance in human hepatocyte functionality; and hepatotoxicity. […]
Take `CC(=O)c1ccc2c(c1)[C@H](NC(=O)c1ccc(F)cc1)[C@@H](O)C(C)(C)O2`: the outcome was inactive.

As to `CCC(C)(C)C(=O)O[C@H]1C[C@@H](C)C=C2C=C[C@H](C)[C@H](CC[C@@H]3C[C@@H](O)CC(=O)O3)[C@H]21`, the molecule was called inactive.

In the case of `CN(C)c1ccc(Cc2ccc(N(C)C)cc2)cc1`, the molecule was called inactive. On the same count and under the same terms, the same measure for `CCOCCOCCOCCO`: “inactive”.

Take `CC(C)(O)c1coc(S(=O)(=O)NC(=O)Nc2c3c(cc4c2CCC4)CCC3)c1`: the molecule was called inactive. For the molecule `COc1ccc2sc(C(=O)Nc3nnn[nH]3)c(OC(C)C)c2c1`, the result was inactive. As to `Nc1ccc(Nc2ccccc2)cc1`, the AC50 is 11.9 µM (active). Take `Cc1ccc(N)cc1O`: the outcome was inactive. The same measure, in the same setting: the same measure for `COc1ccc(/C=C/S(=O)(=O)NC(=O)c2ccc(C)cc2Cl)cc1`: “inactive”. In the case of `CCOC(=O)c1ccc(C2CCC(NC[C@H](O)COc3ccc(O)c(NS(C)(=O)=O)c3)CC2)cc1` (stereo not given in full), the result was inactive. On the same count and under the same terms, the same measure for `CC(C)CCCCCCCOC(=O)CCCCC(=O)OCCCCCCCC(C)C`: “inactive”. For the molecule `Cc1ccc(S(=O)(=O)O)cc1C`, the outcome was inactive. As to `COCCOc1cc2cc(C(=O)NC3CCN(C(C)C)CC3)n(CC(=O)Nc3ccc(Cl)cn3)c2cn1`, the molecule was classed as inactive. Regarding `C=CCCCCCCCCC(=O)O`, the result was inactive. As for `O=c1n(CC2CO2)c(=O)n(CC2CO2)c(=O)n1CC1CO1` (stereo not given), the molecule was classed as inactive.

For `O=C(O)CCN(C1(C(=O)NO)CCCC1)S(=O)(=O)c1ccc(Oc2ccc(F)cc2)cc1`, the molecule was called inactive. Still for that read-out and setting: the same measure for `CC(C)=CCC/C(C)=C/CO`: “inactive”; for `Cc1[nH]cnc1C[C@H]1CCc2c(C)c3ccccc3n2C1=O`: “inactive”. The same measure, in the same setting: the same measure for `CC(C)=CCC/C(C)=C\CO`: “inactive”; for `C1N2CN3CN1CN(C2)C3`: “inactive”; for `CCn1nc(Cc2ccccc2)cc1C1CCN(C[C@H]2C[C@H](N(C)[C@@H](C(=O)O)C(C)C)C[C@@H]2c2cccc(F)c2)CC1`: “inactive”. On the same count and under the same terms, to `O=C(NS(=O)(=O)/C=C/c1ccccc1)c1ccc(F)cc1Cl` belongs “inactive”; to `CC[C@H]1OC(=O)[C@H](C)[C@@H](O[C@H]2C[C@@](C)(OC)[C@@H](O)[C@H](C)O2)[C@H](C)[C@@H](O[C@@H]2O[C@H](C)C[C@H](N(C)C)[C@H]2O)[C@](C)(O)C[C@@H](C)C(=O)[C@H](C)[C@@H](O)[C@]1(C)O`, “inactive”. `NC(=O)NO`: the molecule was called inactive. The same measure, in the same setting: the same measure for `O=C(CCCCCCCCc1cccnc1)N1CCC(C=C(c2ccccc2)c2ccccc2)CC1`: “inactive”; for `CC(C)c1cccc(C(C)C)c1N1C(=O)c2ccc(O)cc2C1=O`: “inactive”; for `O=c1[nH]c2ccc(S(=O)CCN3CCC(Cc4ccc(F)cc4)CC3)cc2o1` (stereo not given): “inactive”. For `COc1ccc(-n2nc(C(F)F)cc2-c2ccc(S(C)=O)cc2)cc1` (stereo not given), the call was inactive. Still for that read-out and setting: the same measure for `CCOC(=O)COc1ccc2c(c1)CC(NCC(O)c1cccc(Cl)c1)CC2` (stereo not given): “inactive”. For the molecule `CC1=CC(=O)CC(C)(C)C1`, the call was inactive. On the same count and under the same terms, the same measure for `COCCOCCOCCOC`: “inactive”; for `CC(C)CCO`: “inactive”. Still for that read-out and setting: to `Cn1c(=O)c2c(ncn2C)n(C)c1=O` belongs “inactive”; to `CC(C)=CCCC(C)CCO` (stereo not given), “inactive”; to `O=C(O)c1cc(N=Nc2ccc(S(=O)(=O)Nc3ccccn3)cc2)ccc1O`, “inactive”. The same measure, in the same setting: the same measure for `CC(C)CC(C)(O)C#CC(C)(O)CC(C)C` (stereo not given): “inactive”. `CCCCCCc1ccc(O)cc1O`: the call was inactive. Still for that read-out and setting: the same measure for `Cn1cnc([N+](=O)[O-])c1Sc1ncnc2nc[nH]c12`: “inactive”; for `CC(C)=CCCC(C)=CC=O`: “inactive”. On the same count and under the same terms, the same measure for `CCCCCCCCCCCCCCCO`: “inactive”.
